Only some compounds are listed: those with a hit (about 21% of all), similar ones and a draw of the others.
Pf growth 48h: P. falciparum growth inhibition at 48 hours (one generation); P. falciparum luciferase growth in erythrocytes, 48 h; Potency, µM (doses to about 28.7 µM), without a hit: top-dose activity change, negative = inhibition, hits mostly inhibitors; hit rate 5.9% among 310,000; also: potency is read from the fitted curve at half-maximal effect; % is scaled to controls: 0 for no effect and ±100 for the full control effect
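Firefly luciferase activity from engineered P. falciparum reports growth; inhibitors lower the luminescent signal. Cultures contained 2% hematocrit erythrocytes at 0.1% final parasitemia.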
Pf growth 96h: P. falciparum growth inhibition at 96 hours; Potency, µM (titrated, usually from 28.7 µM), inactives show at the top dose activity change, negative = inhibition, hits mostly inhibitors; hit rate 6.9% among 320,000; AID 504834; P. falciparum luciferase reporter growth, 96 h; also: potency is read from the fitted curve at half-maximal effect; % is scaled to controls: 0 for no effect and ±100 for the full control effect
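Luminescence readout: decreased luciferase signal marks inhibited growth of reporter-expressing P. falciparum in infected red cells (2% hematocrit, 0.05% parasitemia final), exposed to compound two generations (96 h, 37 C, 5% CO2).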
CHX counter: counter-screen hit for Shiga toxin inhibitors, cycloheximide. cell reporter, cycloheximide protein synthesis inhibition counterscreen. max response, %. hit rate 12% among 300,000; in the data active = max response mostly above about 13%, no sharp cut-off; inactive = mostly below about 14%; also: read at 38.3 µM for the half of the compounds with a filed dose; 0% is about no effect
Shiga toxin inh: inhibitors of Shiga toxin in Vero cells | Vero cells, Shiga toxin protein synthesis inhibition reporter | inhibition, % at 38.7 µM | hit rate 9.2% among 290,000; in the data active = inhibition mostly above about 28%, no sharp cut-off; inactive = mostly below about 43%; also: 0% is about no effect
NS1 inh: influenza NS1 inhibition. AID 2326. hit rate 0.4% among 270,000. Potency, µM (highest dose often 46.1 µM), inactives show at the top dose activity, positive = more growth; calls by dose curve; also: potency is read from the fitted curve at half-maximal effect; actives are rising curves; nearly all actives have a fitted effect of over 50% in size
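OD600 was taken as the measure of yeast growth restored by compound in an NS1-expressing S. cerevisiae strain. Cells had been washed out of glucose medium and diluted 1:100 into galactose -URA medium, pH 6.0.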
SARS PLpro yeast: blocks SARS-CoV papain-like protease in a yeast assay. AID 485353. hit rate 0.19% among 330,000. Potency, µM (top dose mostly 32.9 µM), for the others: at the highest dose activity, positive = growth rescue, actives largely listed as activators. S. cerevisiae expressing SARS-CoV PLpro, growth rescue; calls by dose curve; also: potency is read from the fitted curve at half-maximal effect; 0% is about no effect; nearly all actives have a fitted effect of over 55% in size
The depositor's hits bear a star; u = inconclusive; x = no result given. Unless noted, calls follow the shape of the dose curve; as a rule, active = well fitted inhibition curve with a large enough effect; inconclusive = small, poorly fitted or top-dose-only effect, or another doubt; inactive = no such curve, though single readings can be large or run the other way.

SMILES	Pf growth 48h	Pf growth 96h	CHX counter	Shiga toxin inh	NS1 inh	SARS PLpro yeast
Cc1ccc(C(C(=O)NC2CCCCC2)N2CCN(C(=O)c3ccco3)CC2)cc1 (stereo not given)	12µM*	-24%	0	6	-20%	2%
O=C(CSC1CC(=O)N(CCc2ccccc2)C1=O)Nc1ccc(Br)cc1 (stereo not given)	33%	22%	-5	-14	7%	-15%
O=C(NCCC(=O)N1CCN(c2ccccn2)CC1)c1ccc([N+](=O)[O-])cc1	x	x	x	x	x	-1%
CCN(c1ccc(N=Cc2c(O)n(Cc3ccc(OC)cc3)c(=O)c3ccccc23)cc1)C(C)C	u	1.5µM*	25	53	x	-1%
O=C(Cc1ccccc1)Nc1ccccc1C(=O)N1CCCCCC1	37%	u	6	-7	-1%	0%
Clc1ccc2c(c1)C(c1ccccc1Cl)=NCc1nnc(N3CCN(CCSc4ccccc4)CC3)n1-2	-7%	31%	0	-16	6%	-1%
Cc1ccc(C(=O)/C=C/Nc2ccccc2C(N)=O)o1	108%	65%	54*	83*	-20%	x
Cc1ccc(CNC(=O)COC(=O)c2nc(-c3ccccc3)oc2C)cc1	37%	39%	x	x	x	4%
Oc1c(Cl)cc(Cl)cc1/C=N/NC(=S)NC1CC2C=CC1C2 (stereo not given)	0.83µM*	u	1	31	16%	-4%
CCOC(=O)C1=C(CN2CCN(C(=O)OCC)CC2)NC(=O)NC1c1ccc2c(c1)OCO2 (stereo not given)	u	24%	8	11	x	1%
CC(=O)Nc1ccc(C(=O)Cn2c3[n+](c4c(F)c(F)ccc42)CCCCC3)cc1	u	u	-2	-2	x	-2%
O=C(c1cccc(F)c1)N1CCN(Cc2ccco2)CC1	8%	6.6µM*	3	-3	7%	1%
Cn1c(SCC(=O)c2ccc(F)cc2)nnc1-c1ccccc1N	9%	u	47*	123*	9%	-2%
COc1ccc(C(=O)N2CCCC(C(N)=O)C2)cc1S(=O)(=O)N1CCOCC1 (stereo not given)	-4%	2%	x	x	x	-3%
Cc1ccc(/C=C2\SC(N3CCCCC3)=NC2=O)cc1	-5%	390%	42*	73*	1%	-10%
CSc1cnc2c(N)nc(N(C)C)nc2n1	27%	6%	-1	22	-2%	9%
O=C(COc1ccc(Br)cc1CNC1CCCC1)Nc1ccccc1	13µM*	-20%	-1	-14	0%	0%
NNC(=O)c1cc(C23CC4CC(CC(C4)C2)C3)[nH]n1	-7%	u	7	-1	23%	2%
CCOCC(=O)Nc1cccc(OC)c1	23%	-11%	16*	37	4%	-26%
COc1ccc2c(=O)c3c(=O)n(CCc4ccccc4)c(C(C)C)nc3oc2c1	7.4µM*	5.2µM*	-1	-5	1%	0%
CCCCCCCCN=C(N)c1ccc(C(=O)OCC2CCCCC2)cc1	x	x	-18	-18	x	x
Cn1cc(C(=O)N2CCN(c3ccccc3)CC2)c(=O)c2cc(S(=O)(=O)N3CCOCC3)ccc21	-10%	u	-2	-3	-15%	8%
Cc1cc(-c2nnnn2-c2cc(Cl)cc(Cl)c2)no1	25%	17%	2	8	u	0%
CC1(C)Cc2c(C#N)c(N3CCCC3)nc(-c3ccco3)c2CO1	x	u	-2	-10	-60%	0%
COc1ccc2[nH]c(C(=O)O)c(CCN3C(=O)c4ccc(C(=O)O)cc4C3=O)c2c1	50%	38%	17*	24	1%	0%
SMILES	Pf growth 48h	Pf growth 96h	CHX counter	Shiga toxin inh	NS1 inh	SARS PLpro yeast
Cc1ccc(C(C(=O)NC2CCCC2)N(CCCO)C(=O)Cn2nnc(-c3ccc(C)o3)n2)cc1 (stereo not given)	-17%	u	7	-10	6%	1%
O=C(Cc1cn2ccsc2n1)Nc1nc2c(s1)CCCC2	x	40%	2	1	-11%	-3%
CCN(CC)S(=O)(=O)c1ccc2oc(C(=O)NCCN3CCOCC3)c(C)c2c1	-21%	0%	-1	-6	7%	1%
COc1cc(NC(=O)c2ccc3c(c2)OCCO3)ccc1NC(=O)c1cccs1	25%	-22%	22*	73	3%	-1%
CC1CCN(CCCn2c(=S)[nH]c3ccccc3c2=O)CC1	-3%	94%	8	-13	7%	14%
CCN1CCN(C(=O)c2ccc3c(=O)n(CCc4ccccc4)c(=O)[nH]c3c2)CC1	27%	-33%	20*	59*	16%	2%
O=C(N/N=C/c1sc(=O)[nH]c1-[n+]1ccc2ccccc2c1)c1ccccc1[O-]	26%	-7%	27*	48*	1%	2%
O=C(COc1ccc(Cl)cc1Cl)Nc1ccc(C(=O)Nc2ccccc2C(=O)O)cc1	15%	u	35*	45	u	3%
N#Cc1c(/N=C/N2CCOCC2)sc2c1CCCCC2	156%	u	24	107*	-26%	2%
COC(=O)c1cc(CSC(=N)N)ccc1OCCC(C)C	4.7µM*	6.6µM*	-1	-7	2%	0%
CCOC(=O)c1ccc(N2CCN(c3ccccc3F)CC2)c(NC(=O)Nc2ccccc2)c1	13µM*	u	1	-16	u	29%
C=CCn1c(SCC(=O)NC(=O)c2cccn2C)nc2ccccc2c1=O	3.7µM*	10%	10	1	4%	-1%
CC(C)C[C@H](NC(=O)c1nc[nH]c1C(=O)N[C@@H](CCCCNC(=O)OC(C)(C)C)C(=O)OC(C)(C)C)C(=O)OC(C)(C)C	3.7µM*	2.1µM*	-2	-3	-9%	-1%
CC1CC(C)CN(CCCNC(=O)c2ccc3c(SCC(=O)O)c4c(nc3c2)CCC4)C1 (stereo not given)	-8%	4%	4	-2	3%	0%
CN1C(=O)/C(=C/C=C2\SCCN2C)SC1=S	141%	182%	58*	82*	11%	-1%
CCc1nnc(NC(=O)CC23CC4CC(CC(Br)(C4)C2)C3)s1	-13%	-15%	-6	45	6%	1%
COc1cccc(C2Nc3ccccc3C(=O)N2O)c1O (stereo not given)	27%	15%	3	41	-23%	2%
COc1ccc2oc(C(=O)OCC(=O)N(C)C3CCCCC3)c(C)c2c1	9%	2%	x	x	x	3%
COc1ccc(C(=O)C/C(=C\C(=O)c2ccc(C)cc2)c2ccccc2)cc1	u	10µM*	7	-16	13%	-5%
FC(F)(F)c1ccc(-c2csc(-c3ccno3)n2)cc1	57%	3%	39*	84*	0%	-1%
Cc1cccc(NC(=O)CCNC(=O)c2ccc(Br)cc2)c1	76%	72%	26*	82*	8%	-2%
Cc1ccc2oc(C(=O)Nc3nonc3C)c(C)c2c1	57%	-15%	28*	67*	-11%	7%
O=C(COC(=O)c1ccccn1)Nc1nc(-c2cccc([N+](=O)[O-])c2)cs1	32%	43%	18*	29	2%	0%
